Measurements published in PubChem BioAssay (NCI).
The panel holds about 83,000 compounds, 20% with a hit somewhere; the sample as a whole holds those more often.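 The test compound was applied at a single concentration to cells in 96-well plates for 48 hours, and percent growth was recorded.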 Unmarked numbers belong to inactive results. The source made the active and inactive calls. The calls were made as follows: active = growth percent below 10; inactive = the rest.

tested on: M14 melanoma; assay: NCI-60 one-dose screen, 48 h (100 = growth as untreated, 0 = no growth, -100 = all killed); settings: 10 µM unless noted

SMILES	growth
FC(F)(F)c1cc(-c2nnc3n2N=C(Cl)CS3)cc(C(F)(F)F)c1	84.6%
COc1ccc(/C=C/c2nc3ccccc3c(=O)n2-c2ccc(C#Cc3ccc(C(C)(C)C)cc3)cc2C)c(OC)c1	96.8%
Cc1cc(O)c2cc3c(O)c(O)ccc3cc2c1	128%
COc1ccc(-c2nc3ccccc3n3cccc23)cc1	100%
CCOC(=O)c1cc(C(=O)OCC)c(C)nc1C	111%
O=C1OCC2=C1C(c1ccccc1)c1cc3c(cc1N2CCO)OCO3 (stereo unspecified)	3.99% (active)
CCC1N=C(N)N=C(N)N1c1ccc(Cl)cc1 (stereo unspecified)	79.7%
COc1cc(OC)cc(-c2ccc(-c3ccc(C(=N)N)s3)s2)c1	-88.2% (active)
Cc1cccc(N=NC(=S)NNc2cccc(C)c2)c1	108%
CCn1c(Cc2ccccc2Nc2c(Cl)cccc2Cl)nnc1SCC(=O)Nc1cccc(OC)c1	76.4%
NC(=S)N1N=C(c2ccc(Cl)cc2)CC1c1cc2ccccc2[nH]c1=O (stereo unspecified)	111%
CC(C)c1nc2ccccc2n1CC(=O)N/N=C/c1cccc(O)c1	94.8%
COc1ccc(Oc2nc(Nc3ccc(N4CCOCC4)cc3)ncc2NC(=O)Nc2cccc(OC)c2)cc1	71.9%
C=C1C(=O)O[C@H]2[C@H]1CC/C(COC(=O)NCc1[nH]nc3ccccc13)=C\CC[C@@]1(C)O[C@@H]21	13.8%
CC(=O)Oc1c(Cl)c(Cl)c(Cl)c(Cl)c1Cl	105%
CC(=O)Nc1c(Br)cc2c(c1Br)Cc1cc(Br)ccc1-2	62.4%
Cc1ccc(C(CN(C)C)C(=O)c2ccccc2)cc1 (stereo unspecified)	31.6%
CCOC(=O)C(CCCCC(NC(C)=O)(C(=O)OCC)C(=O)OCC)(NC(C)=O)C(=O)OCC	105%

SMILES	growth
O=[N+]([O-])c1ccc(SSc2ccc([N+](=O)[O-])cc2Cl)c(Cl)c1	103%
COc1cc(/C=C2\CN(C(=O)OC(C)(C)C)C/C(=C\c3ccc(O)c(OC)c3)C2=O)ccc1O	93.9%
O=S1(=O)NCCN1CCNc1nccc(-c2c(-c3cccc(O)c3)nc3sccn23)n1	20.8%
CNCCCn1c2c(c3ccc(Cl)cc3c1=O)C(=O)c1cc(OC)cnc1-2	36%
O=C(/C=C/c1ccccc1)c1c[nH]c2ccccc2c1=O	-24% (active)
N=C(N)c1ccc(-c2ccc(-c3ccco3)o2)cc1F	-65.9% (active)
C[C@@H]1N=C(c2ccc3ccccc3c2)Nc2nc3ccccn3c2C1=O	19.8%
COc1ccc2[nH]cc(C3(c4c[nH]c5ccc(OC)cc45)C(=O)Nc4ccc(F)cc43)c2c1	86.7%
CC(=O)Nc1ccc(/C=N/N2CCCCCC2)cc1	106%
COc1cc(-c2nn(C(=O)NCCN3CCN(C)CC3)cc2-c2ccncc2)ccc1Cl	68.9%
COc1cc(C2CC(=O)Nc3c2cnn3C)cc(OC)c1OC (stereo unspecified)	103%
COc1cc2c(c(OC)c1O)C(=O)C(OC)C(c1ccc(O)c(O)c1)O2 (stereo unspecified)	-3.36% (active)
CCOC(=O)C1C(=O)C=C(c2ccccc2)CC1c1sc(N(C)Cc2ccccc2)nc1Cl (stereo unspecified)	94.7%
CC(C)[C@@H]1C=C2CC[C@H]3[C@](C)(CN)CCC[C@]3(C)[C@H]2CC1	89.3%
CC1(C)CN(CCNc2nccc(-c3c(-c4cccc(O)c4)nc4sccn34)n2)S(=O)(=O)N1	-1.68% (active)
CCNC(=O)c1ccc2c(c1)nc(-c1ccc(Cl)cc1)n2-c1cc(C(C)(C)C)[nH]n1	18.1%
CCc1c(C)c2ccc(O)c(-c3cc(-c4ccccc4)c(C#N)c(=O)[nH]3)c2oc1=O	102%
C=C(C)[C@@H]1CC[C@]2(C(=O)NS(=O)(=O)c3ccccc3)CC[C@]3(C)[C@H](CC[C@@H]4[C@@]5(C)CC[C@H](OC(=O)NS(=O)(=O)c6ccccc6)C(C)(C)[C@@H]5CC[C@]43C)[C@@H]12	12.8%
